According to PubChem BioAssay (NCATS):
Inconclusive results are not listed. Active and inactive are the calls of the source. Calls follow the shape of the dose curve; as a rule, active = well fitted cell-killing curve with a large enough effect; inconclusive = small, poorly fitted or top-dose-only effect, or effect the other way; inactive = flat fitted curve, though single readings scatter.

Experiment: S16 Schwann cell viability assay (CellTiter-Glo assay) (AID 624031);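 also: cellular ATP luminescence as a viability measure; nearly all actives have a fitted effect of over 70% in size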
Settings: S16 rat Schwann cells viability, 24 h; series mostly up to 57.5 µM; activity change, negative = cytotoxicity: at the top concentration
Text: Charcot-Marie-Tooth-Association [CMTA]
National Center for Advancing Translational Sciences [NCATS]
Charcot-Marie-Tooth (CMT) disease was first characterized by Jean-Martin Charcot and Pierre Marie in France and, independently, by Howard Henry Tooth in England in 1886. CMT is one of the most common inherited neurological diseases, affecting approximately 1 in 2,500 Americans. […] The most prevalent type of CMT is known as CMT1A and caused by a duplication of the PMP22 gene which leads to over-expression of this protein. PMP22 is a glycosylated intrinsic membrane protein accounting for 2-5% of the myelin protein content, and its over-expression results in demyelination and subsequently axonal loss.
A pair of cellular transcription-based assays was developed in the S16 rat Schwann cell lines (Hai, M., et al., 2002) stably transfected with orthogonal reporters - firefly luciferase (Fluc) and beta-lactamase (beta-Lac) - whose expression is driven by an intronic regulatory element of the PMP22 gene (Jones, E.A., et al., 2011) to recapitulate endogenous expression of PMP22. A comprehensive library of approved drugs, the NCGC Pharmaceutical Collection (Huang, R., et al., 2011), was screened in the cross-validating platform of the orthogonal reporter assays to identify drug modulators inhibitory towards PMP22 expression.
A set of counter-screens was devised to address non-specific activity of the library. An ATP-dependent CellTiter-Glo assay (developed by Promega Corp) was utilized to control cell viability. In addition, biochemical Fluc enzyme assay was performed to assess direct inhibition of the Fluc enzymatic activity.
Hai, M., Muja, N., DeVries, G.H., Quarles, R.H. and Patel, P.I. Comparative analysis of Schwann cell lines as model systems for myelin gene transcription studies. J Neurosci Res, 2002. 69(4): pp 497-508
Huang, R., Southall, N., Wang, Y., Yasgar A., Shinn P., Jadhav, A. , Nguyen, D.-T. and Austin, C.P., The NCGC pharmaceutical collection: a comprehensive resource of clinically approved drugs enabling repurposing and chemical genomics. Sci Transl Med, 2011. 3(80): p. 80ps16.
Native S16 cells were seeded in white solid-bottom 1536 well plates at between 500-750 cells/6uL in DMEM medium containing 10% FBS, w/o phenol red. After overnight incubation at 37 degree Celsius/5% C02, 23 nL of compounds or DMSO were delivered to each well using a pin tool, followed by 24h-incubation at 37 degree Celsius/5% C02. Then one volume of CellTiter-Glo assay reagent (Promega) was added to each well for cell viability measured by a ViewLux plate reader (PerkinElmer). The % activity was determined by normalizing to the average readings from wells containing no cells relative to DMSO-treated cells (0% Activity). The concentration-effect curves were then classified based on curve quality (r2), response magnitude and degree of measured activity.
With O[C@@H]1CO[C@H]2[C@@H]1OC[C@@H]2O the “activity change, negative = cytotoxicity” value was 7.53% (inactive). In the case of O=C(NCCCN1CCOCC1)c1ccc(Cl)cc1, the “activity change, negative = cytotoxicity” value is reported as 0.54% (inactive). With C[C@H]1COc2c(C3(N)CC3)c(F)cc3c(=O)c(C(=O)O)cn1c23 the “activity change, negative = cytotoxicity” value was 1.17% (inactive). In the case of Cc1cc(-n2nc3ccc(Cl)cc3n2)c(O)c(C(C)(C)C)c1, the “activity change, negative = cytotoxicity” value is reported as -19.6% (inactive). In the case of O=C(O)c1ccccc1OP(=O)(O)O, the “activity change, negative = cytotoxicity” value is reported as -0.899% (inactive). For O=C(/C=C/c1ccccc1)OCc1ccccc1, the “activity change, negative = cytotoxicity” value was 4.87% (inactive). In the case of NC(=O)NS(=O)(=O)c1ccc(N)cc1, the “activity change, negative = cytotoxicity” value is reported as 0% (inactive). With CC(CN(C)C)C(C)(O)Cc1ccc(Cl)cc1 (stereo not given) the “activity change, negative = cytotoxicity” value was -0.0603% (inactive). For C[N+](C)(C)CC[N+]1(C)Cc2c(Cl)c(Cl)c(Cl)c(Cl)c2C1, the “activity change, negative = cytotoxicity” value was -19.1% (inactive). With CCCNC(C)(C)COC(=O)c1ccccc1 the “activity change, negative = cytotoxicity” value was -2.79% (inactive). For CC(=O)Nc1ccc(OCCOCCOc2ccc(NC(C)=O)cc2)cc1, the “activity change, negative = cytotoxicity” value was -20.6% (inactive). For COC(=O)c1ccc(O)cc1, the “activity change, negative = cytotoxicity” value was 6.14% (inactive). In the case of O=C(O)Cc1cn(-c2ccccc2)nc1-c1ccc(Cl)cc1, the “activity change, negative = cytotoxicity” value is reported as 0% (inactive). In the case of CC(=O)N[C@@H](Cc1ccc(O)cc1)C(=O)O, the “activity change, negative = cytotoxicity” value is reported as -0.693% (inactive). In the case of Cc1cc(C)nc(NS(=O)(=O)c2ccc(N)cc2)n1, the “activity change, negative = cytotoxicity” value is reported as -10.8% (inactive). For CC(O)CCCCn1c(=O)c2c(ncn2C)n(C)c1=O (stereo not given), the “activity change, negative = cytotoxicity” value was -18.2% (inactive). With c1ccc2[nH]ccc2c1 the “activity change, negative = cytotoxicity” value was -11.7% (inactive). With CCCOC(=O)c1ccc(N)cc1 the “activity change, negative = cytotoxicity” value was -12.7% (inactive). With C=CCSCC1Nc2cc(Cl)c(S(N)(=O)=O)cc2S(=O)(=O)N1 (stereo not given) the “activity change, negative = cytotoxicity” value was -18.8% (inactive). With NC(=O)CCCCC1CCSS1 (stereo not given) the “activity change, negative = cytotoxicity” value was -16.9% (inactive). For Nc1ccc(S(=O)(=O)c2ccc(N)cc2)cc1, the “activity change, negative = cytotoxicity” value was 10.6% (inactive). With CC(=O)NS(=O)(=O)c1ccc(N)cc1 the “activity change, negative = cytotoxicity” value was 17.8% (inactive). For CN(C(=O)c1c(O)c2ccccc2n(C)c1=O)c1ccccc1, the “activity change, negative = cytotoxicity” value was -0.356% (inactive). For CCN1CC(CCN2CCOCC2)C(c2ccccc2)(c2ccccc2)C1=O (stereo not given), the “activity change, negative = cytotoxicity” value was 2.07% (inactive). For C[C@@H](N)C(=O)O, the “activity change, negative = cytotoxicity” value was 1.4% (inactive). For Cc1ccsc1C(=CCCN1CCC[C@@H](C(=O)O)C1)c1sccc1C, the “activity change, negative = cytotoxicity” value was -2.47% (inactive). For COc1ccc(C(=O)N2CCN(CC(=O)N3CCOCC3)CC2)cc1, the “activity change, negative = cytotoxicity” value was 2.01% (inactive). For CC(=O)OCC(COC(C)=O)OC(C)=O, the “activity change, negative = cytotoxicity” value was -0.84% (inactive). For COc1ccc(C(=O)NCc2ccc(OCCN(C)C)cc2)cc1OC, the “activity change, negative = cytotoxicity” value was -20.2% (inactive). With COc1ccc(NS(=O)(=O)c2ccc(N)cc2)nn1 the “activity change, negative = cytotoxicity” value was 10.1% [at 25.7 µM] (inactive). For Cn1c(=O)c2c(ncn2CCO)n(C)c1=O, the “activity change, negative = cytotoxicity” value was 5.85% (inactive). For O=C1c2cccc(O)c2C(=O)c2c(O)cccc21, the “activity change, negative = cytotoxicity” value was 2.59% (inactive). With O=C(O)c1cc(=O)c2ccccc2o1 the “activity change, negative = cytotoxicity” value was -26.6% (inactive). In the case of CCCCCCCCCCCCCCCCN, the “activity change, negative = cytotoxicity” value is reported as 3.13% (inactive). With O=C(O)c1ccc(OCCCOc2ccc(C(=O)O)cc2)cc1 the “activity change, negative = cytotoxicity” value was 0% (inactive). In the case of Cc1c(NC(C)C)c(=O)n(-c2ccccc2)n1C, the “activity change, negative = cytotoxicity” value is reported as 1.16% (inactive). With Cc1c(N(C)C)c(=O)n(-c2ccccc2)n1C the “activity change, negative = cytotoxicity” value was -3.45% (inactive). With O=C(CCBr)N1CCN(C(=O)CCBr)CC1 the “activity change, negative = cytotoxicity” value was -1.07% (inactive). In the case of NS(=O)(=O)c1ccc(NC(=O)CCC(=O)O)cc1, the “activity change, negative = cytotoxicity” value is reported as -4.36% (inactive). With CCCCC1(COC(=O)CCC(=O)O)C(=O)N(c2ccccc2)N(c2ccccc2)C1=O the “activity change, negative = cytotoxicity” value was 4.07% [at 25.7 µM] (inactive).
